Assay results as given in PubChem BioAssay (Tox21).
Inconclusive results are not listed. Where a call stands in place of a potency, no number is given. Calls of active or inactive are those of the source. The call rests on the fitted dose curve; in most records, active means well fitted cell-killing curve with a large enough effect in the repeat runs; inconclusive means weak or mixed curves, or effect the other way; inactive means flat fitted curve, though single readings scatter.

Test: qHTS assay to identify small molecule antagonists of the androgen receptor (AR) signaling pathway using the MDA cell line - cell viability counter screen (AID 743041; further: nearly all actives have a fitted effect of over 45% in size)
Conditions: MDA-kb2 viability, CellTiter-Fluor, 16 h, cells co-treated with R1881 androgen agonist; series mostly up to 70.3 µM
In short: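 Cytotoxicity counter screen: MDA-kb2 AR-luc cells, compound + R1881, 16 h, 37C, 0% CO2; CellTiter-Fluor added at 15.5 h, fluorescence read after 30 min.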
Potency means the concentration at half of the fitted maximal effect.

Compound	Potency
CN(C)CCCN1c2ccccc2Sc2ccccc21	inactive
Cc1nn(C)c(Oc2ccccc2)c1/C=N/OCc1ccc(C(=O)OC(C)(C)C)cc1	7.7 nM (active)
Nc1c(CC(=O)O)cccc1C(=O)c1ccc(Br)cc1	inactive
C=C(C)C(=O)OCC	inactive
CCCCCCCC/C=C\CCCCCCCC(=O)OCC	inactive
CN(Cc1ccc(C(C)(C)C)cc1)Cc1cccc2ccccc12	inactive
COc1ccc(S(=O)(=O)N2C(=O)[C@@](c3ccccc3OC)(N3C[C@H](O)C[C@H]3C(=O)N(C)C)c3cc(Cl)ccc32)c(OC)c1	inactive
COc1cc2c(cc1OC)C(C(C(=O)N(CCc1ccc(OC)c(OC)c1OC)CCc1ccc(OC)c(OC)c1OC)c1ccccc1)=NCC2 (stereo unspecified)	inactive
CCN(CC)CCNC(=O)c1cc(Br)c(N)cc1OC	inactive
CC1OC(=O)C(C)OC1=O (stereo unspecified)	inactive
CCCCC/C=C\C/C=C\CCCCCCCC(=O)NC(C)c1ccccc1 (stereo unspecified)	inactive
O=C(O)CC(=O)C(=O)O	inactive
C=C(C)C(=O)OCCO	inactive
CC/C=C\CCOC(=O)CC	inactive
COc1cc2nc(N(C)CCCNC(=O)C3CCCO3)nc(N)c2cc1OC (stereo unspecified)	inactive
O=C(O)C1(C(=O)Nc2ccc(Cl)cc2Cl)CC1	inactive
CCCCCCCCCOS(=O)(=O)O	inactive
O=C1c2ccccc2S(=O)(=O)N1CCCCN1CCN(c2ncccn2)CC1	inactive
OC(C#CCN1CCCC1)(c1ccccc1)c1ccccc1	inactive
CC(C)(CO)[N+](=O)[O-]	inactive
CCO[Si](CCCCl)(OCC)OCC	inactive
